Results taken from PubChem BioAssay (NCI).
Compounds without any hit were thinned out: in the full panel of roughly 83,000, 20% have a hit.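 Plates (96-well) were seeded with cells, treated with compound at one concentration, and incubated for 48 hours before percent growth was determined.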 Activity calls are given as the source filed them. Rule for the calls: active = growth percent below 10; inactive = the rest.

Assays:
Assay in all cases: NCI-60 one-dose screen, 48 h (100 = growth as untreated, 0 = no growth, -100 = all killed)
[1] = system: NCI-H23 lung; details: 10 µM unless noted
[2] = system: NCI-H226 lung; details: 10 µM unless noted
[3] = system: NCI-H322M lung; details: 10 µM unless noted
[4] = system: HOP-62 NSCLC; details: 10 µM unless noted
[5] = system: NCI-H460 lung; details: 10 µM unless noted
[6] = system: HOP-92 NSCLC; details: 10 µM unless noted
[7] = system: NCI-H522 lung; details: 10 µM unless noted
[8] = system: A549/ATCC NSCLC; details: 10 µM unless noted
[9] = system: 786-0 renal; details: 10 µM unless noted
[10] = system: COLO 205 colon; details: 10 µM unless noted
[11] = system: DU-145 prostate; details: 10 µM unless noted
[12] = system: K-562 leukemia; details: 10 µM unless noted
[13] = system: MALME-3M melanoma; details: 10 µM unless noted
[14] = system: MDA-MB-231 breast; details: 10 µM unless noted
[15] = system: RXF 393 renal; details: 10 µM unless noted
[16] = system: SF-268 CNS; details: 10 µM unless noted
[17] = system: SF-295 CNS; details: 10 µM unless noted
[18] = system: SF-539 CNS; details: 10 µM unless noted
[19] = system: UACC-257 melanoma; details: 10 µM
[20] = system: M14 melanoma; details: 10 µM unless noted

Measured: growth

COc1ccc(-n2cnc3c(sc4ncc(Cl)cc43)c2=O)cc1
inactive: [1] 93.4% | [2] 97.8% | [3] 45.7% | [4] 96.9% | [5] 49.1% | [6] 42.9% | [7] 93.3% | [8] 67% | [9] 76.8% | [10] 113% | [11] 83.6% | [12] 87.9% | [13] 88.2% | [14] 113% | [15] 106% | [16] 65.8% | [17] 44.2% | [18] 91.6% | [19] 90.8% | [20] 105%

O=C(Nc1ccc(Br)c(Cl)c1)c1cc(F)ccc1O
inactive: [10] 41.5% | [11] 23.5% | [16] 19.1%
active: [1] -9.2% | [2] -23.8% | [3] 9.4% | [4] 0.0415% | [5] 3.85% | [6] -14.4% | [7] 0.474% | [8] 8.88% | [9] 7.91% | [12] 9.59% | [13] -22.8% | [14] -20% | [15] -5.62% | [17] -53.1% | [18] 5.17% | [19] -23.5% | [20] -14.3%

Clc1nc(-c2cccnc2)nc2sc3c(c12)CCCCCC3
inactive: [1] 99.5% | [2] 98.6% | [3] 102% | [4] 97.5% | [5] 107% | [6] 86.2% | [7] 85.7% | [8] 94.8% | [9] 101% | [10] 107% | [11] 109% | [12] 101% | [13] 103% | [14] 97.7% | [15] 116% | [16] 95.7% | [17] 92.9% | [18] 96.6% | [19] 93.1% | [20] 107%

Nc1c(C(=O)c2ccc(F)cc2)sc2nc3c(cc12)CCCC3
inactive: [1] 77.9% | [2] 85.4% | [3] 81.3% | [4] 91.1% | [5] 90.3% | [6] 61.3% | [8] 70.9% | [9] 85.3% | [10] 84.8% | [11] 77.9% | [12] 25.8% | [13] 31.7% | [14] 85.7% | [15] 56% | [16] 87.4% | [17] 72.6% | [18] 95.3% | [19] 95% | [20] 71%
active: [7] -2.9%

O=C1Nc2ccc(Br)cc2C1=N/C=c1\[nH]c(=O)/c(=C/c2ccc(Cl)cc2)s1
inactive: [1] 97.8% | [2] 98.3% | [3] 93.2% | [4] 84.1% | [5] 101% | [6] 83.2% | [7] 89.3% | [8] 85.3% | [9] 90.6% | [10] 102% | [11] 102% | [12] 81% | [13] 93.6% | [14] 88.6% | [15] 94.9% | [16] 95.2% | [17] 96.5% | [18] 90.7% | [19] 95.7% | [20] 101%

COc1ccc2c(c1)C(=O)/C(=C/c1ccc(O)cc1)O2
active: [6] -40% | [7] -97.9% | [15] -59.9%
inactive: [1] 93.9% | [2] 78.2% | [3] 86.6% | [4] 90.8% | [5] 91.2% | [8] 91.8% | [9] 101% | [10] 24.8% | [11] 109% | [12] 59.7% | [13] 71.2% | [14] 78.5% | [16] 97.9% | [17] 98.1% | [18] 80.2% | [19] 86.7% | [20] 93.4%

Clc1ccc2c(c1)NC1(CCSc3ccccc31)n1nccc1-2 (stereo not given)
inactive: [1] 98.5% | [2] 92.5% | [3] 95.1% | [4] 112% | [5] 103% | [6] 91.6% | [7] 89.7% | [8] 90% | [9] 96.9% | [10] 114% | [11] 103% | [12] 97.4% | [13] 85.8% | [14] 98.1% | [15] 119% | [16] 94.8% | [17] 97.4% | [18] 92.4% | [19] 97.4% | [20] 96.6%

CCn1c(=O)c2c(=O)c3c4c(oc3oc2c2ccccc21)C(=O)c1ccccc1C4=O
active: [14] 6.33%
inactive: [1] 66.8% | [2] 99.4% | [3] 97.7% | [4] 80.3% | [5] 83.7% | [6] 50.8% | [7] 65.5% | [8] 82.4% | [9] 105% | [10] 110% | [11] 92.4% | [12] 28.6% | [13] 113% | [15] 106% | [16] 84.3% | [17] 95.1% | [18] 89.9% | [19] 90.6% | [20] 89.8%

O=C(NCCCN1CCN(CCCNC(=O)C2CCCCC2)CC1)C1CCCCC1
inactive: [1] 111% | [2] 105% | [3] 91.9% | [4] 94.7% | [5] 101% | [6] 70.5% | [7] 95% | [8] 101% | [9] 96.5% | [10] 104% | [11] 110% | [12] 92.7% | [13] 94% | [14] 108% | [15] 119% | [16] 104% | [17] 84.5% | [18] 96.7% | [19] 97.1% | [20] 98.6%

CCC1=C[C@@H]2CN(C1)Cc1c([nH]c3ccccc13)[C@@](C(=O)OC)(c1cc3c(cc1OC)N(C=O)[C@H]1[C@@](O)(C(=O)OC)[C@H](OC(C)=O)[C@]4(CC)[C@@H]5C[C@@H]5CN5CC[C@]31[C@@H]54)C2
inactive: [1] 15.7% | [2] 35.4% | [3] 48.8% | [4] 34% | [8] 11% | [9] 25.8% | [13] 40.4% | [15] 40.7% | [16] 16.1% | [19] 52.5%
active: [5] 6.63% | [6] -16.4% | [7] -0.697% | [10] -78.5% | [11] -9.76% | [12] 9.35% | [14] -24% | [17] -32.8% | [18] -18.1% | [20] 3.92%

COc1cc(NC(=O)c2cc3ccccc3nc2Nc2ccc(F)cc2)cc(OC)c1OC
inactive: [1] 39.8% | [2] 43% | [3] 65.8% | [4] 83.2% | [5] 40.3% | [6] 28.5% | [7] 49.8% | [8] 42.8% | [9] 53.5% | [10] 38% | [11] 69.8% | [12] 37.3% | [13] 66.7% | [14] 51.2% | [15] 50.6% | [16] 50.9% | [17] 39.5% | [18] 40.5% | [19] 27.6% | [20] 30.2%

C[C@]12CC[C@@H]3c4cc(O)c(O)cc4CC[C@H]3[C@@H]1CC[C@@H]2O
inactive: [1] 64.5% | [2] 97.8% | [3] 60.6% | [4] 44.4% | [5] 29.5% | [6] 18.1% | [8] 43.3% | [9] 43% | [10] 115% | [11] 39.1% | [13] 16.8% | [14] 48.1% | [15] 28.7% | [16] 46.7% | [17] 35% | [19] 31.2% | [20] 23.4%
active: [7] -8.58% | [12] 7.32% | [18] -1.85%

COc1cc(OC)c(C(=O)/C=C/c2ccc(C(F)(F)F)cc2)c(OC)c1
inactive: [1] 42.3% | [2] 64.7% | [3] 62% | [4] 55.1% | [5] 23.1% | [6] 96.8% | [7] 28.8% | [8] 53.5% | [9] 45.4% | [10] 86.9% | [11] 11.9% | [12] 32.3% | [13] 75.3% | [14] 59.7% | [15] 41.1% | [16] 55.9% | [17] 69.9% | [18] 68.7% | [19] 62.5% | [20] 59%

CCN(CC)P(=O)(N(CC)CC)N(CCCSC/C=C(\C)CC/C=C(\C)CCC=C(C)C)CCCN1CCN(C)CC1
inactive: [1] 110% | [2] 96.9% | [3] 108% | [4] 106% | [5] 101% | [6] 82.4% | [7] 91.6% | [8] 87.6% | [9] 101% | [10] 105% | [11] 106% | [12] 71.8% | [13] 98.7% | [14] 111% | [15] 91.3% | [16] 102% | [17] 96.4% | [18] 106% | [19] 110% | [20] 107%

CN1C(=O)[C@H]2c3c1cccc3[C@@]13NC(=O)O[C@H]1[C@H](CCC3(C)C)C2(C)C
inactive: [1] 103% | [2] 95.2% | [3] 108% | [4] 96% | [5] 105% | [6] 81.9% | [7] 92.6% | [8] 93.7% | [9] 96.6% | [10] 107% | [11] 106% | [12] 82.6% | [13] 110% | [14] 88.6% | [15] 101% | [16] 95.2% | [17] 75% | [18] 98% | [19] 104% | [20] 108%

N=C(N)c1ccc(-c2ccc(-c3ccc(Cl)cc3)o2)nc1
active: [1] -81.9% | [2] -68.2% | [3] -94.5% | [4] -85.5% | [5] -91.6% | [6] -87.7% | [7] -78.9% | [8] -82.8% | [9] -85.1% | [10] -87.5% | [11] -98.4% | [13] -66.4% | [14] -90% | [15] -98.1% | [16] -95.6% | [17] -85.4% | [18] -92.4% | [19] -89% | [20] -88.3%
inactive: [12] 112%
